Common to all, as to test: NCI-60 one-dose screen, 48 h (100 = growth as untreated, 0 = no growth, -100 = all killed)
Conditions in all cases: 10 µM unless noted

Test [1] relates to SK-MEL-2 melanoma.
Test [2] relates to EKVX NSCLC.
The subject of test [3] is SN12C renal.
Test [4] deals with UO-31 renal.
Test [5] deals with TK-10 renal.
Test [6] deals with ACHN renal.
Test [7] has as its system CAKI-1 renal.
Test [8] has as its system A498 renal.
In test [9] the test system is CCRF-CEM leukemia.
Test [10] concerns MOLT-4 leukemia.

This is part of a sample that, as a whole, favours compounds with a hit. Of some 83,000 tested, about 20% had one in any assay.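 Single-concentration screen, 48 h exposure, 96-well plates. Endpoint: percent growth. Below 10 = active.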 Unmarked numbers belong to inactive results. The source made the active and inactive calls.

With `CCCCCCCC/C=C\CCCCCCCCOc1ccccc1CC(=O)NCC[N+]1(C)CCCCC1`, the growth was 88.2% in test [1]; 93.4% in test [2]; 43.2% in test [3]; 94.8% in [4]; 75.8% in test [5]; 110% in test [6]. Moreover, the growth is 81.9% in test [7], 94.6% in [8], 23.1% in [9] and 20.5% in test [10].
`O=C(O)C1CN(c2cccc(Cl)c2)N(c2cccc(Cl)c2)C1=O` (stereo not given): the growth in test [1] is 94.7%; in test [2], 96.9%; in [3] it was 89%; in test [4] it was 72.2%; in test [5], 105%; in [6] it was 95.6%. For the same compound, the growth is 92.8% in test [7], 110% in test [8], 107% in test [9] and 88.8% in test [10].
Consider `COc1ccc(C2=CN3CC=CCC3CC2=O)cc1` (stereo not given), for which the growth in test [1] was 92.1%; in test [2], 104%; in test [3], 97%; in [4] it was 95.6%; in test [5], 103%; in test [6], 115%. The growth in test [7] is 99.7%; in test [8], 93.7%; in [9], 108%; in [10], 95%.
`COc1ccc(Cc2cnc(NC(=O)c3sc4ccccc4c3Cl)s2)cc1`: the growth was 43.9% in test [1]; 40.8% in test [2]; 28.7% in [3]; 48.4% in test [4]; 63.1% in test [5]; 41.3% in test [6]. Further, the growth in [7] is 41.9%; in test [8], 21.3%; in [9] it was 21%; in [10] it was 14.8%.
As to `CN1CCN(C(=O)c2cc(-c3ccc4ncnc(N5CCc6cc(F)c(Cl)cc65)c4c3)cnc2N)CC1`, the growth in test [1] was -48% (active); in test [2] it was -10.2% (active); in [3], 9.07% (active); in [4], 3.95% (active); in test [5], -14.2% (active); in test [6] it was 5.3% (active). The growth was -33.3% (active) in [7], -69.2% (active) in test [8], 7.93% (active) in test [9] and 1.54% (active) in [10].
With `COc1cc(OC)cc(C2C(C#N)=C(N)Oc3c2ccc2ccc(O)cc32)c1` (stereo not given), the growth in test [1] was 21.3%; in test [2] it was 32.9%; in test [3], 9.97% (active); in [4] it was 18.7%; in [5], 48.3%; in [6], 15.8%. Moreover, the growth in test [7] was 21.1%; in [8], 32.1%; in test [9] it was 7.39% (active); in test [10] it was 7.26% (active).
Turning to `C=C1C(=O)O[C@H]2[C@H]1CC/C(COC(=O)c1cc3cc(F)ccc3[nH]1)=C\CC[C@@]1(C)O[C@@H]21`, the growth in test [1] is -69% (active); in test [2], -78.1% (active); in [3], -42% (active); in [4], -88.1% (active); in test [5], -94.9% (active); in test [6], -88.5% (active). Further, the growth in test [7] was -90.8% (active); in [8], -40.2% (active); in test [9], -31.9% (active); in test [10] it was -16.2% (active).
As for `Cc1nc2sc(C(=O)Nc3cccc(Cl)c3)c(N)c2cc1C(O)c1ccccc1` (stereo not given), the growth was 49.9% in test [1]; 44.6% in test [2]; 24.4% in test [3]; 45.7% in test [4]; 62.4% in test [5]; 30.5% in test [6]. Besides, the growth in test [7] was 46.4%; in test [8] it was 8.38% (active); in test [9] it was 17.1%; in test [10], 14.5%.
Consider `CCOC(=O)c1ccc2c(c1)c1c(C)c3ccncc3c(C)c1n2C`, for which the growth in test [1] was -38.2% (active); in test [2] it was 10.3%; in [3], 4.36% (active); in [4] it was -13.4% (active); in test [5] it was 2.52% (active); in test [6] it was -22.5% (active). Also, the growth in test [7] is -10.4% (active); in test [8] it was -45.6% (active); in [9], 12.6%; in [10], 8.03% (active).
As to `COc1ccc2c(O)c(/C=C3\N=Nc4ccccc43)oc2c1C[C@H]1CCNC[C@H]1F`, the growth is 83.1% in test [1]; 40% in [2]; 45.2% in [3]; 45.3% in test [4]; 65.4% in test [5]; 42.8% in [6]. For the same compound, the growth in test [7] is 31%; in test [8] it was 39.9%; in test [9], 47.9%; in [10] it was 24.2%.
Consider `CCOC(=O)c1c(C)nc2ccccc2c1/C=C/c1ccc(OC)cc1`, for which the growth is 64.3% in [1]; 54.9% in test [2]; 79.8% in test [3]; 52.3% in test [4]; 85.8% in test [5]; 58.8% in test [6]. In addition, the growth in test [7] was 56.8%; in test [8], 77.9%; in test [9], 56.4%; in test [10], 26.1%.

These data come from PubChem BioAssay (NCI).
